HDAC3 inh – human HDAC3 inhibition; inhibition, % at 8.3 µM; recombinant HDAC3, fluorogenic peptide/trypsin coupled, fluorescence; AID 2718; O15379; actives 0.15% (n = 320,000); in the data active means inhibition above about 26%, passing the limit was not always enough
HTR2A ag – agonists of mouse serotonin 5-HT2A receptor (HTR2A); P35363; CHO-K1 mHTR2A beta-arrestin complementation, luminescence; percent of 30 µM serotonin response; activation, % at 7.6 µM; actives 0.66% (n = 360,000); AID 624169;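 active means activation above a run cutoff, the mean activation of all tested compounds plus 3 SD, cut at about 14% in these data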;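 further: 0% = plate median of compound wells and 100% = 30 µM serotonin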
CTSL1 counter – counter-screen for PFM18AAP inhibitors: inhibitors of F. hepatica cathepsin L1 | recombinant F. hepatica cathepsin L1, Z-Leu-Arg-MCA fluorescence | inhibition, % at 5.96 µM | actives 0.49% (n = 300,000) | AID 1906;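 active means inhibition above the mean of all tested compounds plus 3 SD, set per screening campaign, cut at about 17% in these data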;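 further: 0% = plate median of test compound wells and 100% = 1 µM Z-Phe-Ala-diazomethylketone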
LANA-H2A inh – blocks KSHV LANA binding to histone H2A/H2B; inhibition, % (test concentration not listed); Q9QR71; actives 0.6% (n = 320,000); cell-free LANA-H2A/H2B peptide, fluorescence polarization; in the data active means inhibition mostly above about 10%, no sharp cut-off; inactive means mostly below about 6.7%
OPRM1 ag – activates human mu opioid receptor in HTR2A counterscreen; shares compounds with HTR2A ag; U2OS OPRM1 beta-arrestin PathHunter, luminescence; DMSO 0%, DAMGO 9.3 µM 100%; actives 5.3% (n = 2,300); AID 624380; activation, % at 9.3 µM;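 active means mean activation above the mean of DMSO-only wells plus 3 SD, cut at about 0.5% in these data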
Target sequence (P35372 whole entry, looked up): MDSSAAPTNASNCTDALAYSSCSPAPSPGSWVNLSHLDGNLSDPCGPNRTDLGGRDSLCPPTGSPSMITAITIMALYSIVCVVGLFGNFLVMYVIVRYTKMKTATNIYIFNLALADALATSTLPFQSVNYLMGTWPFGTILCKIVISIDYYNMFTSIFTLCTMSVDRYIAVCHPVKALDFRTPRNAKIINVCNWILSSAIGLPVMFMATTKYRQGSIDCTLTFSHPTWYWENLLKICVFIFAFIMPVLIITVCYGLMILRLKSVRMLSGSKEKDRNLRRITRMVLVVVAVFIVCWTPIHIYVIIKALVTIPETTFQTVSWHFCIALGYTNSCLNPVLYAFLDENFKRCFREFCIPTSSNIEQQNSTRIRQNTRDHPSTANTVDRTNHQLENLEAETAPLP
HTR2A ag conf – confirmation of mouse HTR2A serotonin receptor agonists; CHO-K1 PathHunter beta-arrestin recruitment, luminescence; DMSO 0%, 30 µM serotonin 100%; activation, % at 7.6 µM; actives 19% (n = 2,300); shares compounds with HTR2A ag;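 active means mean activation across triplicates above the hit threshold derived in the original primary screen, cut at about 15% in these data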
An asterisk follows results filed as active; i = inactive; ? = inconclusive; / = no result given; ! = not confirmed by another sample. Rows were chosen to be rich in hits. Some 1.7% of all compounds tested hit in one or more screens of this group.

SMILES	HDAC3 inh	HTR2A ag	CTSL1 counter	LANA-H2A inh	OPRM1 ag	HTR2A ag conf
COC(=O)C=CC(=NNc1ccccc1)c1ccccc1	/	3	/	/	/	/
CCOc1ccc(S(=O)(=O)N2CCCC(C(=O)NC3CCCC3)C2)cc1 (configuration not stated)	-13	-3	0	3	/	/
O=C(O)[C@H]1CCCC[C@H]1C(=O)NCCc1ccccc1	-1	11	3	-3	/	/
O=C(c1cccs1)N1CCN(Cc2ccccc2)CC1	/	28*	1	/	0	93*
CCOC(=O)C(NC(=O)C1C(C)N1S(=O)(=O)c1ccc(C)cc1)C(=O)OCC (configuration not stated)	-1	16*	-1	2	-1	-3
Cc1cccc(/C(N)=N/OC(=O)c2ccncc2)c1	-1	25*	/	9	0.6*	1
COc1ccc(C(=O)OCC(=O)N2c3ccccc3CC2C)cc1S(=O)(=O)N1CCOCC1 (configuration not stated)	/	-5	/	/	/	/
O=C1c2ccccc2C(=O)N1c1ncccn1	2	22*	3	5	0	3
CC(C)NC(=O)C1(C)CN(S(C)(=O)=O)CC(=O)N1CCc1ccccc1 (configuration not stated)	/	-1	/	/	/	/
Cc1cc(C(=O)COC(=O)C2=COCCO2)c(C)n1-c1cccc(F)c1	-10	3	-5	-5	/	/
CN1CCc2c(sc(/N=C/c3cc(C(C)(C)C)ccc3O)c2C#N)C1	2	17*	0	6	-1	62*
C=CCn1c(N)c(C(=O)Nc2cccc(C)c2)c2nc3ccccc3nc21	-3	20*	0	-2	0	1
COc1ccc(C(=O)Nc2c(N)nc(SCC(=O)c3ccccc3)[nH]c2=O)cc1	7	-3	3	-16	/	/
CC(C(=O)Nc1ccccc1F)N1CCN(C)CC1 (configuration not stated)	1	/	1	-1	/	/
CCC(C)NC(=O)c1ccc(CN2CCc3ccccc3C2)cc1 (configuration not stated)	7	0	-3	-3	/	/
Cc1cc(C(=O)OCC(=O)N2CC(C)OC(C)C2)c(C)n1-c1ccccc1 (configuration not stated)	0	2	/	-1	/	/
OCCNc1nc(Nc2ccccc2C(F)(F)F)nc(N2CCCC2)n1	1	17*	-3	6	-1	-3
COc1cc(-c2ccc3c(=O)c4ccccc4n(C)c3c2)cc(OC)c1OC	8	18*	3	-7	0	1
O=C(CSc1nnc(CNC(=O)c2ccc(F)cc2)o1)Nc1nccs1	0	14*	0	-3	-1	-3
CCOC(=O)Cc1nnc(NC(=O)C(CC)Sc2nncn2C)s1 (configuration not stated)	11	14*	6	0	-1	-4
COc1ccc(C2CC(c3cccs3)=NN2C(=O)c2ccccc2)cc1OC (configuration not stated)	14	-4	-1	-1	/	/
COc1ccc(S(=O)(=O)Nc2cccc3c2O[C@H](CN(C)CC2CCCCC2)[C@@H](C)CN([C@H](C)CO)C3=O)cc1	1	3	/	9	/	/
CC(C)CN1C(=O)C(=O)N(CC(=O)c2ccc[nH]2)C1=O	/	8	-3	/	/	/
C[C@H](O)CC(=O)O	0	16*!	4	1	0	-4
CCCc1ccc(C(=O)CN2C(=O)C(=O)N(C3CCCC3)C2=O)cc1	17	18*	/	2	1.3*	3
SMILES	HDAC3 inh	HTR2A ag	CTSL1 counter	LANA-H2A inh	OPRM1 ag	HTR2A ag conf
COc1cccc(C(=O)Nc2nnc(S(=O)(=O)N(C)Cc3ccccc3)s2)c1	11	22*	4	-1	0	0
Cc1cc(C)c(C)c(S(=O)(=O)N2CCN(C(=O)c3ccccn3)CC2)c1C	/	16*	/	/	1.1*	4
COC(=O)N/N=C/c1c[nH]c2ccccc12	3	4	-3	-2	/	/
Cc1ccc(NC2=CC(=O)C(=O)c3ccccc32)cc1	9	-5	15	-1	/	/
O=C(C[C@H]1C/C=C\CCC(=O)OC[C@H]2CCCN2C1=O)NCCO	?	20*	/	0	-1	-3
COc1cc(NC(=O)COC(=O)CO/N=C(\C)c2ccc3c(c2)OCO3)cc(OC)c1	-3	-3	/	i	/	/
O=C(COC(=O)/C=C/c1ccco1)NC1CCCCC1	-1	0	/	1	/	/
CCCCCCn1cc(CN2CC(N3CCCCC3)CS2(=O)=O)nn1 (configuration not stated)	/	16*	/	/	0	-2
O=C(Nc1ccccc1Cl)c1ccccc1CC(O)(c1ccccc1)c1ccccc1	/	21*	/	/	0	-4
COc1ccc(OC)c(S(=O)(=O)N(C)CC(=O)N2CCCCC2)c1	0	16*	1	-6	-1	-2
COC(=O)c1cc(NC(=O)CN2C(=O)C(=O)N(C3CCCC3)C2=O)cc(C(=O)OC)c1	2	11	/	2	/	/
Cc1cc2c(=O)oc(-c3ccccc3Br)nc2s1	/	1	/	/	/	/
COc1ccc(-c2cnc3c(NC(C)=O)cc(-c4ccc(C(=O)N5CCOCC5)cc4)cn23)cc1OC	/	15*	/	/	0	3
CC1CC(C)(C)NC(=S)N1CCCC(=O)NCc1ccccc1 (configuration not stated)	-2	15*	7	-4	-1	-1
CN(C)S(=O)(=O)c1ccc(C(=O)NCC2(N3CCCCC3)CCCCC2)cc1	-10	-4	1	2	/	/
CCCn1c(=O)c(C(=O)NCCc2ccc(OC)cc2)c(O)c2ccccc21	-1	9	/	7	/	/
CCOC(=O)C(=CNc1ccccc1C)C(=O)OCC	12	5	5	-2	/	/
CCOC(=O)N1CCC(N2C(=O)c3ccccc3C2Nc2cccnc2)CC1 (configuration not stated)	1	19*	0	7	0	-1
Cc1cc(OCC(=O)Nc2cnn(CCCC(=O)O)c2)ccc1Cl	11	2	10	-5	/	/
COCCN=c1scc(-c2ccco2)n1/N=C/c1ccc(O)c(O)c1O	9	28*	1	0	0	72*
Cc1ccc(NC(=O)COc2ccc(S(=O)(=O)N3CCOCC3)cc2)cc1	-3	20*	-3	5	-1	-4
Cc1ccc(O)c(NC(=O)c2cc3nc4c(c(C(F)(F)F)n3n2)CCc2ccccc2-4)c1	-2	16*	-4	1	0	9
COc1ccccc1N(C)S(=O)(=O)c1ccc(C(=O)Nc2nc(C)c(C(C)=O)s2)cc1	/	18*	/	/	0	-2
CN1CCN(S(=O)(=O)c2cccc(C(=O)Nc3cc(C(N)=O)cc(C(N)=O)c3)c2)CC1	1	16*	2	6	0	-1
